Compound activity from PubChem BioAssay.
An excerpt weighted towards active compounds, which were near 1.1% of everything screened.
beta cell repl: inducers of beta-cell replication in MIN6 cells; MIN6 cells proliferation, ATPlite luminescence, 48 h; cells starved in 0.2% serum; 100% = growth in 10% serum; proliferation, % at 10 µM; hit rate 0.29% among 330,000;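 active = compounds whose signal lies at least 3.5 SD above the mean of all wells on their plate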;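 also: 0% = DMSO-treated cells in low-serum medium and 100% = 10% serum control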
A1 inh: inhibitors of the anti-apoptotic protein A1, read as caspase activation; MEF A1-2A-BIM cells, Caspase-Glo 3/7 luminescence, 3 h; percent of clofoctol response, vehicle zero; caspase activation, % (no concentration beside the values); hit rate 0.066% among 330,000;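 active = over half of replicate activation scores above 10%, or exactly half above 10 with the replicate mean above 10; inconclusive = replicate mean below 10 yet half the replicates above 10; inactive = over half of replicates below 10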
A3A deaminase: human APOBEC3A DNA deaminase inhibition; inhibition, % at 20 µM; P31941; recombinant A3A, FAM/TAMRA ssDNA deamination fluorescence; hit rate 0.41% among 330,000; AID 493011;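 active = at least 40% inhibition at 20 µM here, with at most 30% in a related deaminase screen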;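 also: plate controls were A3A with DMSO for no effect and wells lacking A3A enzyme for full effect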
Target sequence (P31941 whole entry, looked up): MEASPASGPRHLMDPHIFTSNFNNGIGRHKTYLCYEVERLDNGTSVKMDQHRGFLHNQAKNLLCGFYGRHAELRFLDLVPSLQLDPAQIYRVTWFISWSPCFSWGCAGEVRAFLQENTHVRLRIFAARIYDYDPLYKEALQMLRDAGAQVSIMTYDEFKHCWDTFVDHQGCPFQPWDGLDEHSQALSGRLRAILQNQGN
APOBEC3G inh: APOBEC3G (human) deaminase inhibition; AID 493012; recombinant A3G, ssDNA deamination FAM/TAMRA fluorescence; inhibition, % at 20 µM; Q9HC16; hit rate 0.28% among 330,000;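 active = inhibition of at least 40% at 20 µM, with no more than 30% in the related APOBEC3A deaminase screen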;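 also: plate controls were DMSO wells with A3G for no effect and wells lacking A3G enzyme for full effect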
APOBEC3A confirm: confirmation of human APOBEC3A DNA deaminase inhibitors; shares compounds with A3A deaminase; recombinant A3A, ssDNA deaminase UDG fluorescence assay; inhibition, % at 20 µM; hit rate 63% among 1,400;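 active = inhibition reaching a set limit, 80% of the first screen's cutoff, at 20 µM in any replicate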;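 also: plate controls were DMSO wells with A3A for no effect and wells lacking A3A enzyme for full effect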
UDG A3A counter: inhibits UDG, flagging false APOBEC3A inhibitors | shares compounds with A3A deaminase | UDG counterscreen, FAM/TAMRA uracil oligo fluorescence | inhibition, % at 20 µM | 1,000 tested, under 10 active; call rule not given here
Numbers without * were called inactive; ? = inconclusive; · = not tested or not shown; ! = repeats disagree.

SMILES | beta cell repl | A1 inh | A3A deaminase | APOBEC3G inh | APOBEC3A confirm | UDG A3A counter
COc1ccc(NC(=O)CSc2nnc(-c3cccnc3)s2)cc1 | 2 | 1 | -1 | -5 | · | ·
CCC(=O)Nc1nnc(SCC(=O)NCC2CCCO2)s1 (stereo not drawn) | -4 | -1 | 2 | -6 | · | ·
O=C(NCCOc1ccccc1)c1ncn[nH]1 | -1 | -1 | 76* | 21 | 52* | -3
O=C1C=C(Nc2ccccc2)C(=O)c2ccccc21 | -6 | -7 | 65* | -8 | -1 | 3
O=C(NCCc1cccc(Cl)c1)c1cccc(-n2cnnn2)c1 | -1 | · | 12 | -10 | · | ·
COc1ccc2sc(NC(=O)c3ccco3)nc2c1 | -4 | -7 | 61* | 29 | 48* | -2
CC(=O)Nc1cccc(NC(=O)C2CC(=O)N(c3ccc(C)cc3)C2)c1 (stereo not drawn) | -1 | 1 | -1 | -5 | · | ·
C[n+]1ccc(/C=C/c2cccs2)cc1 | -2 | 0 | 52* | 21 | 54* | ·
Cc1n(-c2ccccc2)c2ccc(Cl)cc2[n+]1CCO | 2 | 2 | 50* | 16 | 75* | -2
Cc1cc(C(=O)NNC(=O)c2ccc(F)cc2)c(C)s1 | 0 | 0 | 4 | 1 | · | ·
CCN1CCN(S(=O)(=O)c2ccc(Cl)c(C(=O)N(CC)CC(=O)Nc3ccc(OC)cc3)c2)CC1 | -3 | 0 | 54* | 17 | 71* | -1
CC1(C)Cc2[nH]c3ccccc3c2C(C)(C)N1 | 1 | 0 | -2 | -6 | · | ·
CCCCCCn1c(=O)c(-c2ccccc2)c(O)c2ccccc21 | 2 | -1 | -5 | -6 | · | ·
COc1ccc(NC(C)=O)cc1NC(C)C(=O)Nc1ccc(S(=O)(=O)N2CCCCC2)cc1 (stereo not drawn) | 1 | 2 | -5 | -3 | · | ·
COC(=O)N/N=C(C)\C=C\c1ccco1 | -1 | 0 | 49* | 0 | 2 | ·
CCOC(=O)c1sc(N/N=C/c2cccc(C)c2)nc1C | -2 | 0 | -5 | -12 | · | ·
O=C(Nc1cccc2ncccc12)c1ccc(Cl)cc1 | -3 | 0 | 65* | 20 | 42* | ·
CN(C)S(=O)(=O)c1ccc(N2CCCC2)c(C(=O)Nc2ccc(F)cc2F)c1 | 1 | 1 | 41* | 3 | 1 | ·
COc1ccccc1N1CCN(C(=O)CSc2nc3ccccc3nc2N2CCC(C)CC2)CC1 | -3 | -1 | -2 | -6 | · | ·
CC(=O)Nc1ccc(NC(=O)CCCc2ccccc2)cc1 | -6 | 0 | -1 | -3 | · | ·
CC1=CC(C)(C)[N+](C)(C)c2ccc(C)cc21 | -1 | 0 | 45* | 12 | 71* | 0
CSc1ccc(CNc2ccccn2)cc1 | -2 | -5 | 48* | 9 | 3 | ·
CCOC(=O)c1ccc(NC(=O)CSc2nc(=O)n3cccc(C)c3n2)cc1 | -1 | -1 | -2 | -7 | · | ·
COC(=O)c1ccc(NC(=O)C2CCN(C(=O)Nc3ccccc3)CC2)cc1 | -3 | 0 | 59* | 13 | 26 | ·
O=C(O)c1cccc(O)c1O | -5 | 2 | 1 | -4 | · | ·
CC(O)/C=C/c1cccc[n+]1C (stereo not drawn) | 2 | 0 | 60* | 27 | 80* | 6
O=C(CSc1n[nH]c(-c2ccncc2)n1)Nc1ccc(Cl)c(Cl)c1 | 0 | 0 | 59* | 15 | 48* | 6
O=C(N/N=C/c1cc(Br)c(Br)o1)c1ccc2c(c1)OCCO2 | 0 | -1 | 76* | 28 | 50* | -1
CCCC1Nc2ccc(C(=O)O)cc2C2C=CCC12 (stereo not drawn) | · | 0 | · | · | · | ·
Cc1cc(C(=O)O)ccc1-c1ccc(/C=C2\NC(=O)N(Cc3ccc(F)cc3)C2=O)o1 | -4 | 1 | 58* | 26 | 44* | 0
